Assay outcomes (PubChem BioAssay)
IMPase Li inh = membrane-permeable IMPase blocker, potentiated with lithium. CHO-M1 cells, IP1 TR-FRET (IP-One), carbachol + lithium. Potency, µM (series often up to 59.4 µM), most hits filed as inhibitors. 210,000 tested, 0.35% active. AID 1457;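 note: IP1 builds up when IMPase is blocked and the TR-FRET signal falls; nearly all actives have a fitted effect of over 50% in size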
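CHO-M1, 2000 cells/well, 16–30 h culture; cpd + low Li+, 30 min 37C; lysis with d2-IP1/Eu-anti-IP1 Ab, 10 min RT; TR-FRET 665/620 ratio and 620 channel; AC50 via Hill.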
ALOX12 inhib = inhibitors of human 12-lipoxygenase (ALOX12); purified 12-hLO, xylenol orange hydroperoxide absorbance; 150,000 tested, 0.12% active; Potency, µM (top dose mostly 57.1 µM), actives largely listed as inhibitors; AID 1452; note: nearly all actives have a fitted effect of over 55% in size
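Purified human 12hLO (150 nM), preincubated 15 min with compound, then 40 uM arachidonic acid for 30 min, room temperature, Hepes pH 7.0 with 0.01% Triton X-100. Hydroperoxide detected by ferrous iron/xylenol orange; 573/405 nm absorbance ratio gives reaction progress.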
HPGD inh = inhibitors of human 15-hydroxyprostaglandin dehydrogenase (HPGD); purified HPGD, NADH fluorescence kinetic, PGE2 substrate; Potency, µM, most hits filed as inhibitors; 150,000 tested, 4.3% active; AID 894; active = well fitted inhibition curve with a large enough effect, not every such curve was filed as active; inconclusive = small, poorly fitted or top-dose-only effect, or another doubt; inactive = no such curve, though single readings can be large or run the other way
Target sequence (P15428 whole entry, looked up): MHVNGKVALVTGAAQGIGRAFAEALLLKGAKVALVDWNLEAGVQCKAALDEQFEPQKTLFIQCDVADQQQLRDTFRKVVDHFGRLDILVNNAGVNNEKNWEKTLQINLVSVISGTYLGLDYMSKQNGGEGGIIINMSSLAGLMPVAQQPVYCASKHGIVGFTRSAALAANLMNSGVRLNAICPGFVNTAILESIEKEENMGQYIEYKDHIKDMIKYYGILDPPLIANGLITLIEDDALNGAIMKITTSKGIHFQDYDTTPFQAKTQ
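20 nM HPGD preincubated 15 min at room temperature with compound in 50 mM Tris-HCl pH 8, 0.01% Tween 20. Started with 1 mM NAD+ and 30 uM prostaglandin E2; NADH fluorescence (360/450 nm) read 5 times over 30-s intervals, last minus first.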
PNC assembly inh = inhibitors of perinucleolar compartment assembly. PC3M PTB-GFP, PNC prevalence imaging, 16 h; hits give low values. activity change (PNC), negative = inhibition, % at 10 µM. 140,000 tested, 3.1% active. AID 2417;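 active = readout at or below -70, meaning at least 70% loss of cells showing the perinucleolar compartment, a nuclear body marking cancer cells; inconclusive = readout between -30 and a set limit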
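Compounds are pinned in duplicate onto adhered PC3M cells stably expressing GFP-tagged PTB and incubated 16 h at 37 C. Cells are then fixed, nuclei stained with Hoechst, and PNC-positive cells counted.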
ALDH1A1 inh = inhibitors of human aldehyde dehydrogenase 1A1; P00352; Purified ALDH1A1, NADH fluorescence, propionaldehyde substrate; Potency, µM (top dose mostly 75.3 µM), usual class: inhibitors; 220,000 tested, 7.3% active; AID 1030; active = well fitted inhibition curve with a large enough effect, not every such curve was filed as active; inconclusive = small, poorly fitted or top-dose-only effect, or another doubt; inactive = no such curve, though single readings can be large or run the other way
Target sequence (P00352 whole entry, looked up): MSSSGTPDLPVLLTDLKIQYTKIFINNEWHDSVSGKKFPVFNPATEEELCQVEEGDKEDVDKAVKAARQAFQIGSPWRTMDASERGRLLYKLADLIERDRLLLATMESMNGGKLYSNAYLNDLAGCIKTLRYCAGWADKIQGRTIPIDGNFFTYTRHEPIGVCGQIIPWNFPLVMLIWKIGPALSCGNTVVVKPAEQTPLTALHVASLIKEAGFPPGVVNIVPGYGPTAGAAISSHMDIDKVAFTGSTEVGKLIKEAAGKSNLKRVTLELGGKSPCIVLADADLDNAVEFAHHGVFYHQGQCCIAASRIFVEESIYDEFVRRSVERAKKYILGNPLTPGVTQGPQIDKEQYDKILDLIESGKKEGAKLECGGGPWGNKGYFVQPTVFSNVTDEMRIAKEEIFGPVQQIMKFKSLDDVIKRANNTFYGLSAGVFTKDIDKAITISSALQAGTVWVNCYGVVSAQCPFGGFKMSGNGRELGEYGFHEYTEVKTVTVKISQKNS
IMPase cell inh = cell-permeable inhibitors of inositol monophosphatase (IMPase); inhibition (IP1 accumulation), % at 46.1 µM; CHO-M1 cells, IP1 accumulation, HTRF TR-FRET ratio; 120,000 tested, under 10 active; active = well fitted curve in the direction sought with a large enough effect in the signal ratio, not every such curve was filed as active; inconclusive = small, poorly fitted or top-dose-only effect, or a change in a side signal; inactive = no such curve, though single readings can be large or run the other way; the % refers to the signal ratio;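 note: cells stimulated with carbachol in lithium chloride buffer; higher means more IMPase inhibition seen as more IP1 and lower FRET ratio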
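Cellular IMPase inhibition is scored as a rise in cytosolic IP1, detected by competitive TR-FRET between d2-labelled IP1 and a europium anti-IP1 antibody. M1-expressing CHO cells were stimulated with carbachol for 30 min at 37C, with lithium (50 mM LiCl) present in the buffer.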
Numbers stand for hits; – = inactive; ? = inconclusive; · = no result given; [ ] = remark or other dose. Shown are actives, neighbours in structure and some others; about 11% of the full set was active somewhere. Unless noted, calls come from the whole dose curve; as a rule, active = well fitted curve in the direction sought with a large enough effect; inconclusive = small, poorly fitted or top-dose-only effect, or another doubt; inactive = no such curve, though single readings can be large; an effect the other way counts as inactive or inconclusive.

SMILES	IMPase Li inh	ALOX12 inhib	HPGD inh	PNC assembly inh	ALDH1A1 inh	IMPase cell inh
COc1cc2c(cc1OC)CN(Cc1nc3ccsc3c(=O)[nH]1)CC2	–	–	?	-83.4	?	–
CCOC(=O)c1c2c(c(=S)n(-c3ccccc3)c1N)CCC2	·	–	·	–	14µM	–
Cc1nc2ccc(S(=O)(=O)NCC(=O)Nc3cccc(F)c3)cc2s1	?	·	·	·	–	·
O=c1[nH]c2cc3c(cc2cc1CN(CCCO)Cc1nnnn1Cc1ccc(F)cc1)OCO3	?	–	?	–	?	–
CN(C)c1ncc2nc(-c3cn(C)c4ccccc34)c(=O)n(C[C@H]3CCCO3)c2n1	–	·	·	·	–	·
CC(=O)OC[C@@H]1O[C@@H](O/N=C2/C[C@@H](O)[C@@H](O)[C@@H]3[C@@H]4C(=O)N(C5CCCCC5)C(=O)[C@H]4CC[C@H]23)[C@H](OC(C)=O)[C@H](OC(C)=O)[C@@H]1OC(C)=O	·	·	·	·	–[13.5 µM]	·
O=C(c1csnn1)N1CCC2(CC1)CCN(C(c1ccccc1)c1ccccc1)CC2	–	–	–	·	–	·
Oc1ccc(O)c(Cc2nc3ccccc3s2)c1	–	·	·	·	20µM	·
CCC(=O)Nc1ccc(C(=O)N/N=C/c2ccccc2[N+](=O)[O-])cc1	–	–	–	–	28µM	–
COc1ccc(S(=O)(=O)Cc2ccc(C(=O)N3CCC(C(N)=O)CC3)o2)cc1	–	–	–	-85	–	–
c1ccc2oc(C3=NNC(=NC4CC4)SC3)cc2c1	–	–	?	–	28µM	·
CCCSc1nc2sc3c(c2c(=O)n1Cc1ccccc1)CC(C)(CC)OC3 (configuration not stated)	·	·	·	·	·	–
Cc1cc(-c2ccccc2)n2nc(-c3cccc(Br)c3)cc2n1	·	·	·	·	·	–
Cc1ccc(C(=O)NCc2ccco2)cc1[N+](=O)[O-]	–	–	–	–	–	–
COc1cc(-c2nnc(-c3cc(OC)c(OC)c(OC)c3)o2)cc(OC)c1OC	–	–	?	-100.0	?	–
COc1cccc(-c2cc(C(F)(F)F)nc(NCc3ccco3)n2)c1	–	–	–	-100	–	–
CCN(c1ccccc1)S(=O)(=O)c1c(C)nc2scc(C)n2c1=O	·	·	·	·	·	–
Cc1ccc(OCC(=O)N/N=C/c2cc([N+](=O)[O-])ccc2N2CCCCC2)cc1	–	–	–	?	?	–
CCOC(=O)C(C)Oc1cccc2c(=O)n(CC(=O)N3CCCc4ccccc43)ccc12 (configuration not stated)	–	–	?	–	20µM	–
COC(=O)Nc1ccc2[nH]cc(CCNC(C)=O)c2c1	–	–	–	·	–	–
O=C(Nc1nccs1)c1cc(-c2ccco2)nc2ccccc12	–	–	–	-89	?	·
NCCS(=O)(=O)O	–	–	–	·	–	–
COCCNC(=S)NNc1ccc(Cl)c(C(=O)O)c1	·	·	·	·	8.91µM	·
CC(C)(C)C(=O)NC(=S)Nc1ccccc1C(=O)Nc1ccccc1	–	–	–	–	25.1µM	–
O=C(COC(=O)c1cnccn1)c1ccc(OC(=O)c2ccccc2)cc1	–	–	–	-126	–	–
SMILES	IMPase Li inh	ALOX12 inhib	HPGD inh	PNC assembly inh	ALDH1A1 inh	IMPase cell inh
O=c1c2cn[nH]c2[nH]c(=S)n1-c1cccc2ccccc12	?	–	–	-113	–	·
CS(=O)(=O)N1CCN(c2nc3ccccc3s2)CC1	–	–	–	–	–	–
Fc1ccc(CNCc2ccccc2Cl)cc1	–	·	·	·	11µM	·
O=C(Nc1ccccc1N1CCCC1)c1cc2ccccc2o1	–	–	–	–	28.2µM	–
O=C(CCNc1ccc(F)cc1)c1cc2ccccc2o1	–	·	·	·	0.1µM	·
Clc1ccc(OCCCN2CCCCC2)c(Br)c1	–	–	–	–	–	·
N#Cc1c(-n2ncnc2-c2cccc(Cl)c2)sc2c1CCCCC2	·	·	·	·	·	–
O=S(=O)(Nc1nc2ccccc2nc1Nc1ccc2c(c1)OCO2)c1ccc(F)cc1	·	–	·	-84	–	–
CC1=CC(C)C2(COC(=O)Nc3ccccc3)COC(C)C1C2C (configuration not stated)	–	·	·	·	–	·
COC(=O)c1cc(CC(=O)c2ccc(O)cc2O)c(C)o1	–	–	15.8µM	–	–	–
CCCS(=O)(=O)O	–	–[11.4 µM]	–	·	–[13.5 µM]	·
Cc1ccc(Cn2nnc3c(=O)[nH]c(C4CCCN(C(=O)Nc5ccc(F)cc5)C4)nc32)cc1 (configuration not stated)	·	–	·	–	–	–
O=c1cnc2cnc(N3CCOCC3)nc2n1C1CC1	–	·	·	·	–	·
CN1CC=C2C(C#N)=C(N)C(C#N)(C#N)[C@H](c3cccs3)[C@H]2C1	–	–	?	-94.1	?	–
O=C(NCCN1CCOCC1)c1ccc2c(c1)N(Cc1cccc(F)c1)C(=O)c1ccccc1S2	–	·	·	·	28µM	·
Cc1nn(-c2ccccc2)c(OC(=O)c2ccccc2F)c1S(=O)(=O)c1ccccc1	·	·	·	·	·	–
O=C(CN1CCN(S(=O)(=O)c2cc(Cl)ccc2Cl)CC1)Nc1ccc2c(c1)OCCO2	–	–	–	–	8.91µM	–
O=C(CCn1c(=O)c2ccccc2n(Cc2ccccc2)c1=O)NCc1ccc2c(c1)OCO2	–	–	–	–	–	–
O=C1NCCC/C1=N/Nc1ccc(F)cc1	–	·	·	·	12.6µM	·
C#CCOc1ccc(C2C(C(=O)OC)=C(C)NC3=C2C(=O)c2ccccc23)cc1OCC (configuration not stated)	·	·	·	·	·	–
CC1=C(C(=O)Nc2cccc(F)c2)C(c2ccsc2)C2=C(CC(C)(C)CC2=O)N1 (configuration not stated)	–	–	?	-81	?	·
CCCC[C@@H]1C[C@H]1C(NC(=O)c1cccnc1)c1ccc(-c2ccccc2)cc1 (some centres not stated)	–	–	–	·	–	·
CCOc1cc(C)c(C(C)C)cc1S(=O)(=O)NCc1ccccn1	–	–	–	-82	14µM	–
CC(C)C1NC(=O)[C@H](CCCCN)NC(=O)[C@@H](Cc2c[nH]c3ccccc23)NC(=O)[C@H](Cc2ccc(O)cc2)NC(=O)[C@H](C)N(C)C(=O)[C@H](Cc2ccccc2)NC1=O (some centres not stated)	–	·	–	·	–	·
COc1cccc(NC(=O)Cn2c(CCC(=O)O)ccc2-c2ccccc2)c1	–	·	·	·	–	·
Cc1ccc(N=Nc2c(C)[nH]n(C(N)=S)c2=O)cc1	–	·	·	·	?	·
N=c1n(CC(=O)c2ccc([N+](=O)[O-])cc2)c2ccccc2n1Cc1ccccc1Cl	–	–	–	-88	–	·
COC(=O)c1cc(NC(=O)c2c(Cl)cnn2C)cc(C(=O)OC)c1	–	–	–	-100.8	–	·
COC(=O)N1CCC2(CCCN(c3ccccn3)C2)CC1	–	–	?	·	–	·
CCSc1nnc2c(n1)OC(c1sccc1C)N(C(C)=O)c1ccccc1-2 (configuration not stated)	·	·	·	·	·	–
